Most compounds without a hit are left out; they make up all but 11% or so of the library.
Luciferase inh = inhibitors of firefly (Photinus pyralis) luciferase; P08659; Potency, µM (top dose mostly 115 µM), most hits filed as inhibitors; 76,000 tested, 2.5% active; AID 1347043; purified P. pyralis luciferase, luminescence, biochemical; note: nearly all actives have a fitted effect of over 65% in size
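FLuc 10nM, D-luciferin 10uM, ATP 10uM, Mg acetate 10mM, Tris acetate pH 7.5, Tween/BSA; cpd qHTS; enzyme added last; CCD luminescence.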
NIH3T3 tox = NIH 3T3 cell cytotoxicity; 94,000 tested, 4.3% active; Potency, µM (titrated, usually from 96.7 µM), most hits filed as inhibitors; AID 1345082; NIH 3T3 viability, CellTiter-Glo ATP luminescence, 48-72 h; note: nearly all actives have a fitted effect of over 55% in size
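Luminescent ATP readout (CellTiter-Glo, 10 min RT) after 48 or 72 hr compound exposure of NIH 3T3 cells seeded at 400 cells/well in 1536-well format; quantitative HTS.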
HEK cytotox = kills HEK 293 cells | HEK 293 viability, ATP luminescence (CellTiter-Glo), 48-72 h | Potency, µM (top dose mostly 115 µM), actives largely listed as inhibitors | 94,000 tested, 6.6% active; note: nearly all actives have a fitted effect of over 60% in size
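Luminescence from cellular ATP, measured with CellTiter-Glo, indicates HEK 293 viability. Cells plated at 250 cells/well are treated with compound for 48 or 72 hr at 37 degree Celsius before reagent addition.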
NPR1 antag = blocks ANP-stimulated signaling of human Npr1 receptor; P16066; HEK293 hNpr1 GloSensor cGMP, ANP-stimulated luminescence; Potency, µM (series often up to 46.3 µM), most hits filed as inhibitors; 76,000 tested, 1.6% active; calls by dose curve; note: nearly all actives have a fitted effect of over 60% in size
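HEK293 cells stably expressing human Npr1 and cGMP GloSensor pGS-40F, loaded 2 h with 2% GloSensor reagent, given compound 30 min at room temperature. Luminescence read before and 20 min after 0.1 nM hNppA.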
Npr1 antag conf = confirmation of human Npr1 natriuretic peptide receptor antagonists. Potency, µM (top dose mostly 57.6 µM), usual class: inhibitors. shares compounds with NPR1 antag. HEK293 hNpr1 cGMP GloSensor luminescence, ANP-stimulated. 1,400 tested, 76% active. AID 1347044; calls by dose curve; note: nearly all actives have a fitted effect of over 70% in size
NPR2 antag = selectivity test of Npr1 antagonists against human Npr2. Potency, µM (titrated, usually from 57.6 µM), usual class: inhibitors. 1,400 tested, 67% active. HEK293 hNpr2 GloSensor cGMP luminescence, CNP-stimulated. shares compounds with NPR1 antag; calls by dose curve; note: nearly all actives have a fitted effect of over 70% in size
FLuc counter = FLuc enzyme inhibition, Npr1 counter-screen; Potency, µM (titrated, usually from 57.6 µM), hits mostly inhibitors; purified FLuc enzyme, luminescence, Km substrate; shares compounds with NPR1 antag; 1,400 tested, 0.7% active; note: series mostly up to about 58 µM
GloSensor cGMP = reduces cGMP signal in GloSensor control cells. HEK293 GloSensor cGMP, SNP-stimulated, luminescence. shares compounds with NPR1 antag. Potency, µM (titrated, usually from 57.6 µM), usual class: inhibitors. 1,400 tested, 69% active; calls by dose curve; note: nearly all actives have a fitted effect of over 70% in size
Numbers stand for hits; i = inactive; ? = inconclusive; nt = no result shown. Unless noted, calls come from the whole dose curve; as a rule, active = well fitted curve in the direction sought with a large enough effect; inconclusive = small, poorly fitted or top-dose-only effect, or another doubt; inactive = no such curve, though single readings can be large; an effect the other way counts as inactive or inconclusive.

SMILES | Luciferase inh | NIH3T3 tox | HEK cytotox | NPR1 antag | Npr1 antag conf | NPR2 antag | FLuc counter | GloSensor cGMP
O=C(C1CCCCC1)N1[C@H]2CC[C@@H]1c1cnc(-c3ccc(F)cc3)nc1C2 | i | i | i | 6.3µM | 9.7µM | 11µM | i | 9.7µM
Cc1cc(S(=O)(=O)N2[C@H]3CC[C@@H]2c2cnc(-c4ccccc4)nc2C3)ccc1F | i | i | i | i | nt | nt | nt | nt
O=C(C1CCC1)N1[C@H]2CC[C@@H]1c1cnc(-c3ccc(F)cc3)nc1C2 | i | i | ? | 18µM | 19µM | 19µM | i | 15µM
COc1ccc(CNC(=O)N2[C@H]3CC[C@@H]2c2cnc(-c4ccccc4)nc2C3)cc1 | i | i | ? | 13µM | 19µM | 19µM | i | 14µM
CCOC(=O)[C@H]1CN(S(=O)(=O)c2ccccc2)[C@]2(C)C(=O)N(CC(=O)N(C)C)c3ccccc3[C@H]12 | nt | ? | i | nt | nt | nt | nt | nt
CCC(=O)N1[C@H]2CC[C@@H]1c1cnc(-c3ccc(F)cc3)nc1C2 | i | i | i | ? | nt | nt | nt | nt
CC[C@H]1CN2CC[C@H]1C[C@@H]2CNS(=O)(=O)c1cccs1 | i | i | i | i | nt | nt | nt | nt
COc1ccc(C2(C(=O)N3CCC4(CC3)c3nccn3-c3ccccc3CN4C)CC2)cc1 | i | i | ? | 8.9µM | 17µM | 5.4µM | i | i
Cn1cccc1C(=O)N1[C@H]2CC[C@@H]1c1cnc(-c3ccc(F)cc3)nc1C2 | i | ? | 16µM | 10µM | 12µM | 15µM | i | 14µM
O=C(CC1CCCC1)N1[C@H]2CC[C@@H]1c1cnc(-c3ccccc3)nc1C2 | i | i | ? | 5.6µM | 11µM | 12µM | i | 11µM
COc1ccccc1N1CCN(C[C@H]2CN3CC[C@H]2C[C@@H]3CNC(=O)Nc2cccc(C#N)c2)CC1 | i | i | i | i | nt | nt | nt | nt
CC[C@H]1CN2CC[C@H]1C[C@@H]2CN(Cc1cccs1)Cc1cccs1 | i | 45µM | 45µM | ? | ? | ? | i | i
C#C[C@H]1CN2CC[C@H]1C[C@@H]2CNCc1cccc(C#N)c1 | i | i | ? | i | nt | nt | nt | nt
O=C(C1CCC1)N1[C@H]2CC[C@@H]1c1cnc(-c3ccccc3)nc1C2 | i | i | ? | ? | nt | nt | nt | nt

Screening data from PubChem BioAssay.
